Reference: PubChem BioAssay (Tox21)
Values joined by “and” are separate entries in the source; they are usually repeats but may differ in a detail not shown here. Identical values can stand only once. Results filed as inconclusive are left out. A structure can be active in one record and inactive in another. Active and inactive are the calls of the source. Calls come from the whole dose curve; as a rule, active = well fitted cell-killing curve with a large enough effect in the repeat runs; inconclusive = weak or mixed curves; inactive = no such curve, though single readings can be large or run the other way.

experiment: qHTS assay for identifying genotoxic compounds that show differential cytotoxicity against isogenic chicken DT40 cell lines with known DNA damage response pathways - Rad54/Ku70 mutant cell line (AID 743015); conditions: DT40 Rad54/Ku70 mutant viability, CellTiter-Glo, 40 h; series mostly up to 66.8 µM; activity change, negative = cytotoxicity: at the top concentration; note: nearly all actives have a fitted effect of over 60% in size
Source text: National Center for Advancing Translational Sciences [NCATS]
NIH Chemical Genomics Center [NCGC]
U.S. Environmental Protection Agency [EPA]
National Institutes of Environmental Health Sciences [NIEHS]
National Toxicology Program [NTP]
U.S. Food and Drug Administration [FDA]
DNA repair pathways play a critical role in cellular homeostasis by repairing DNA damage induced by endogenous processes and xenobiotics. Isogenic chicken DT40 cell lines deficient in different DNA repair pathways can be used to identify genotoxic compounds and aid in characterizing the nature of the DNA damage induced. Two DNA repair-deficient cell lines with disrupted genes, Rad54/Ku70 or Rev3, were used to screen the Tox21 10K compound library. Possible genotoxicity was based on the presence of a significant increase in cytotoxicity in one or more of the DNA repair-deficient cell lines compared to that observed in the parental DNA repair-proficient cell line. CellTiter Glo viability assay (Promega, Madison, WI) was used to measure cell viability in these cells after compound treatment. This assay includes the data from the Rad54/Ku70 mutant cell line.
Tox21 Assay Protocol Summary:
300 DT40 mutant cells in 5 uL/well were dispensed into white, solid-bottom 1536-well plates using a Multidrop Combi (ThermoFisher Scientific, Waltham, MA) dispenser. After the assay plates were incubated at 37 C/5% CO2 for approximately 0.5 hour, 23 nL of compounds dissolved in DMSO, positive controls or DMSO only was transferred into the assay plate by a pintool work station (Kalypsys, San Diego, CA). The assay plates were incubated at 37 C/5% CO2 for 40 hours. After 5 uL per well of CellTiter-Glo reagent was added into each well of the assay plates, the plates were incubated for 30 min at room temperature and the luminescence intensity of the plates was measured using a ViewLux (PerkinElmer, Shelton, CT) plate reader.
% is set by controls: 0 for no effect and ±100 for the full control effect; potency is the fitted concentration of half-maximal effect.

SMILES | activity change, negative = cytotoxicity | Potency
NC[C@H]1O[C@H](O[C@H]2[C@H](O[C@@H]3O[C@H](CO)[C@@H](O)[C@H]3O)C(O)[C@H](N)C[C@@H]2N)[C@H](N)[C@@H](O)[C@@H]1O (stereo not given in full) | -2.26% [at 30.7 µM] (inactive) | 
COC(=O)C1=C(C)NC(C)=C(C(=O)OCCN2CCN(C(c3ccccc3)c3ccccc3)CC2)C1c1cccc([N+](=O)[O-])c1 (stereo not given) |  | 6.68 µM (active)
Nc1cc(Cl)c(O)c(Cl)c1 |  | 24.3 µM (active)
CCCCC(CC)CN1CN(CC(CC)CCCC)CC(C)(N)C1 (stereo not given) |  | 8.04 µM (active)
CC(C)(C)NSc1nc2ccccc2s1 | 12.4% [at 95.1 µM] (inactive) | 
Cc1cc(C(C#N)c2ccc(Cl)cc2)c(Cl)cc1NC(=O)c1cc(I)cc(I)c1O (stereo not given) |  | 26.6 µM (active)
COc1c(C)c2c(c(O)c1C/C=C(\C)CCC(=O)OCCN1CCOCC1)C(=O)OC2 |  | 0.422 µM (active)
CCCCCc1ccc(Cl)cc1 | -3.48% (inactive) | 
c1ccsc1 | -1.63% (inactive) | 
Cc1cccc2cccnc12 | 1.64% (inactive) | 
Cc1cccc(C(=O)O)c1O | 14% (inactive) | 
CCCCNS(=O)(=O)c1ccc(C)cc1 | 2.1% (inactive) | 
CCn1c2ccccc2c2cc([N+](=O)[O-])ccc21 |  | 54.5 µM (active)
Nc1nc2c(ncn2COCCO)c(=O)[nH]1 |  | 4.52 µM (active)
ClCCl | 3.96% (inactive) | 
CC(=O)[C@H]1CC[C@H]2[C@@H]3CCC4=CC(=O)CC[C@]4(C)[C@H]3CC[C@]12C |  | 9.44 µM (active) and 12.1 µM (active) and 12.2 µM (active)
CC(C)OC(=O)C(O)(CC(=O)O)CC(=O)O | -20.7% (inactive) | 
CN1CCN(Cc2cc(-c3ccc4[nH]c(=O)oc4c3)co2)[C@@H](c2ccc(F)cc2)C1 |  | 14.8 µM (active)
CNC(=O)c1ccccc1Sc1ccc2c(/C=C/c3ccccn3)n[nH]c2c1 |  | 2.66 µM (active)
O=C1c2ccccc2C(=O)N1SC1CCCCC1 |  | 17.2 µM (active) and 4.33 µM (active)

SMILES | activity change, negative = cytotoxicity | Potency
CN1CCC[C@@H]1CCO[C@](C)(c1ccccc1)c1ccc(Cl)cc1 |  | 21.1 µM (active)
O=[N+]([O-])c1ccc(F)c(Cl)c1 | -0.334% (inactive) | 
O=C(/C=C/c1ccc(O)c(O)c1)O[C@@H](C(=O)O)[C@@H](OC(=O)/C=C/c1ccc(O)c(O)c1)C(=O)O | 9.73% (inactive) | 
O=C1C(c2[nH]c3ccc(S(=O)(=O)O)cc3c2O)=Nc2ccc(S(=O)(=O)O)cc21 |  | inactive and 30.6 µM (active)
O=c1[nH]c2ccccc2n1CCCN1CCN(C(c2ccccc2)c2ccccc2)CC1 |  | 8.41 µM (active)
CC(C)(C)c1ccc(C(O)CCCN2CCC(C(O)(c3ccccc3)c3ccccc3)CC2)cc1 (stereo not given) |  | 9.44 µM (active)
O=C(O)c1cc(N=Nc2ccc([N+](=O)[O-])cc2)ccc1O | -3.18% (inactive) | 
OC[C@H]1O[C@H](O[C@H]2O[C@H](CO)[C@@H](O)[C@H](O)[C@H]2O)[C@H](O)[C@@H](O)[C@@H]1O | 2.19% [at 95.1 µM] (inactive) | 
COc1ccc2cc1Oc1ccc(cc1)C[C@H]1c3c(cc4c(c3Oc3cc5c(cc3OC)CCN(C)[C@@H]5C2)OCO4)CCN1C |  | 8.41 µM (active)
C/C=C/C=C/COC(=O)C(C)C |  | 17.2 µM (active)
CCOC(=O)c1ccc(C2CCC(NC[C@H](O)COc3ccc(O)c(NS(C)(=O)=O)c3)CC2)cc1 (stereo not given in full) |  | 0.113 µM (active)
CCCCCCCCCCCCOCCOCCOCCOCCOCCOCCOCCOCCOCCO |  | 5.96 µM (active)
CCc1cccc(CC)c1NC(=O)CN(CC(=O)O)CC(=O)O | -3.91% [at 30.7 µM] (inactive) | 
COc1cc2nc(N3CCN(C(=O)c4ccco4)CC3)nc(N)c2cc1OC |  | 13.3 µM (active)
CC(C)(C)CC(C)(C)c1ccc(Nc2ccc(C(C)(C)CC(C)(C)C)cc2)cc1 | 9.12% [at 8.55 µM] (inactive) | 
CC(C)(C)c1csc(-c2cc3cc(OCc4ccccc4CC(=O)O)ccc3o2)n1 |  | 61.1 µM (active)
O=C(O)c1cccc(C(F)(F)F)c1 | -2.23% (inactive) | 
CN(C)C(=O)COC(=O)Cc1ccc(OC(=O)c2ccc(N=C(N)N)cc2)cc1 | 0.706% (inactive) | 
OCCN1CCN(CCCN2c3ccccc3Sc3ccc(C(F)(F)F)cc32)CC1 |  | 4.22 µM (active)
c1cnccn1 | 6.34% [at 95.1 µM] (inactive) | 
